PubChem BioAssay AID463173 (ICCB-Longwood Screening Facility, Harvard Medical School, 2010)
About 1,700 (3.3%) of roughly 52,000 compounds were called active. For the sample, actives were picked, then their nearest neighbours and some compounds at random. Values without a mark were called inactive. Rule as the data show it: active = survival mostly below about 52% (no sharp cut-off); inactive = mostly above about 56%.

Each molecule was assayed on Wild type (assay: S. aureus survival, RN4220 and DeltatarO strains – OD600, teichoic acid synthesis inhibitors, primary screen (AID 463173)). Details: S. aureus RN4220 wild type/DeltatarO growth, OD600, 18 h, active compounds read low, screened at 18.75 µg/mL (by protocol).

| Compound | survival |
| --- | --- |
| O=C(Nc1ccccc1C(=O)OCc1cc(=O)n2c3c(sc2n1)CCCC3)c1ccc(Cl)cc1 | -3% (active) |
| COc1cc(NC(=O)c2cc3c(=O)n(Cc4ccco4)ccc3nc2C)cc(OC)c1OC | 63% |
| COC(=O)c1cc2oc(C)cc2n1Cc1ccc(C)cc1 | 68% |
| CCOC(=O)c1c(NC(=O)c2ccc(OC)c(OC)c2)sc2c1CCCCC2 | 69% |
| Cc1ccccc1C(=O)Nc1cccc(C(=O)OCc2cc(=O)n3ccsc3n2)c1 | 64% |
| Cc1ccc2nc(Cl)c3cc(C(=O)NC4CCCCC4)sc3c2c1 | 76% |
| CCCCn1cc(S(=O)(=O)c2ccc(CC)cc2)c(=O)c2cc(F)c(N3CCOCC3)cc21 | 73% |
| CN1CCN(C(CNC(=O)C(=O)Nc2ccc(F)cc2)c2cccnc2)CC1 (centres undefined) | 96% |
| COc1ccc2sc(N(Cc3cccnc3)C(=O)c3ccco3)nc2c1 | -4% (active) |
| COc1ccc(OCC(=O)NC2CC(=O)N(c3cccc(OC)c3)C2)cc1 (centres undefined) | -3% (active) |
| CCc1nnc2c(N3CCN(c4cc(Cl)ccc4C)CC3)nc3ccccc3n12 | -6% (active) |
| O=C(Nc1nnc(S(=O)(=O)N2CCc3ccccc32)s1)c1ccccc1 | 19% |
| CCC(=O)N1CCc2cc(S(=O)(=O)CCC(=O)N3CCN(c4ccccc4Cl)CC3)ccc21 | 78% |
| CCCCS(=O)(=O)c1oc(-c2cccs2)nc1S(=O)(=O)c1ccc(F)cc1 | 82% |
| CCOc1ccc(CCNC(=O)CSCc2nc(-c3cccc(C)c3)oc2C)cc1OCC | 80% |
| O=C(NCCC1=CCCCC1)c1ccc2c(c1)N(Cc1ccc(Cl)cc1)C(=O)c1ccccc1S2(=O)=O | 104% |
| CC(C)C(=O)Nc1cccc(-c2nc3ccccc3o2)c1 | 103% |
| CCOC(=O)c1cnc2c(C)c(Cl)ccc2c1NCCc1ccccc1 | -3% (active) |
| CC1=C(c2ccc(C)c(C)c2)S(=O)(=O)N=C1N1CCC(C(=O)N2CCCCC2)CC1 | 129% |
| Fc1ccc(C(NCCc2ccc(Cl)cc2)c2nnc(-c3ccccc3Cl)o2)cc1 (centres undefined) | 11% (active) |
| COc1ccc(NC(=O)N(C(C)C)C2CCN(C(C)=O)CC2)c(OC)c1 | -4% (active) |
| Cc1ccc(-n2c(SCC(=O)Nc3cccc(Cl)c3)nc3n[nH]c(C)c3c2=N)cc1 | 85% |
| COc1ccc(-n2c(-c3ccc(C)cc3)cc3c2CC(C)(C)CC3=O)c(OC)c1 | 96% |
| Cc1ccc(OCCCn2c(C3CC(=O)N(c4cccc(Cl)c4)C3)nc3ccccc32)c(C)c1 (centres undefined) | 90% |

| Compound | survival |
| --- | --- |
| Cn1nnc2c(N3CCN(c4ccc(F)cc4)CC3)ncnc21 | 80% |
| O=C(NCc1ccc(Cl)cc1)C(=O)NCC(c1cccs1)S(=O)(=O)c1ccc(Cl)cc1 (centres undefined) | 58% |
| Cc1cccn2c(Nc3ccccc3)c(-c3cccs3)nc12 | 85% |
| COc1cccc(C(=O)Nc2ccc(-n3nncc3-c3ccc(Br)cc3)cc2)c1OC | 143% |
| O=C1CCSC2(C(=O)N(Cc3ccc(F)cc3)c3ccccc32)N1c1cccc(F)c1 (centres undefined) | 74% |
| Cc1cccc(-n2cnc3cc(C(=O)NC4CCCCCC4)ccc32)c1 | 124% |
| COc1cc(-c2ccno2)ccc1S(=O)(=O)N1CCN(c2cccc(Cl)c2)CC1 | -3% (active) |
| O=C(NCc1ccco1)c1ccc(Cn2c(SCc3ccccc3F)nc3cccnc32)cc1 | 74% |
| COc1cc(OC)c(N(C)C(=O)CSc2c3c(nc4ccc(Cl)cc24)CCCC3)cc1Cl | 2% (active) |
| CCOc1ccc(N(CC)C(=O)Cn2cnc3sc(C)c(S(=O)(=O)N4CCN(c5ncccn5)CC4)c3c2=O)cc1 | 78% |
| CCOc1ccccc1NS(=O)(=O)c1c(C(=O)OC)sc2cccc(F)c12 | -3% (active) |
| COc1cccc(NC(=O)c2ccc(CN3CCN(c4ccccc4)CC3)cc2)c1 | 122% |
| O=C(CSC1=Nc2ccccc2C2=NC(Cc3ccccc3)C(=O)N12)Nc1cccc(Cl)c1 (centres undefined) | 76% |
| O=C(c1ccccc1Cl)n1cc(Cl)cn1 | 100% |
| CCOc1ccc(OCC)c(NS(=O)(=O)c2ccc3[nH]c(=O)ccc3c2)c1 | 0% (active) |
| CC(=O)N1c2c(cc(Br)cc2S(=O)(=O)N2CCN(c3cc(C)ccc3C)CC2)CC1C (centres undefined) | 72% |
| CN1CN2C(=O)N3CN(C)CN4C(=O)N(C1)C2C34 (centres undefined) | 110% |
| CC(C)(C)c1ccc(Cn2c(=N)n(CC(O)c3ccco3)c3ccccc32)cc1 (centres undefined) | 53% (active) |
| Cc1cccc(OCCCCn2c(C3CC(=O)N(c4ccccc4Cl)C3)nc3ccccc32)c1 (centres undefined) | 17% (active) |
| CCCOc1ccc(C(=O)Nc2ccc3nn(-c4ccc(OC)c(Cl)c4)nc3c2)cc1 | 145% |
| COc1ccc(CNC(=O)CCn2nc(C)c3c(C)n(-c4ccccc4)nc3c2=O)cc1OC | -2% (active) |
| CN=C1SC(CC(=O)NC(N)=O)C(=O)N1C (centres undefined) | 92% |
| Cc1cccc(-c2nc3ccccc3n2Cc2ccccc2)c1 | 1% (active) |
| CC1CCN(c2ncnc3c2nnn3C)CC1 | 83% |

| Compound | survival |
| --- | --- |
| CCn1c(C(=O)NCc2ccccc2)cc2sc(Cl)cc21 | 2% (active) |
| O=C(CSc1ncc(CO)n1Cc1ccc(F)cc1)NCc1ccco1 | 134% |
| COc1ccc(C(=O)NCC(c2cccnc2)N2CCc3ccccc3C2)cc1OC (centres undefined) | 93% |
| COc1cc2ccccc2cc1C(=O)Nc1ccc2oc(-c3cccc(C)c3)nc2c1 | 6% (active) |
| CC(C)C(c1nnnn1Cc1ccccc1)N1CCCc2ccccc21 (centres undefined) | 122% |
| Cc1ccc(C(=O)N2CCCCC2)cc1NC(=O)c1nsc2ccccc12 | -6% (active) |
| COc1cc(-c2nc(-c3ccccc3)c(-c3ccc(Br)cc3)[nH]2)cc(OC)c1O | 5% (active) |
| COc1ccc(S(=O)(=O)N(CC(=O)Nc2ccccc2Br)Cc2ccccc2)cc1 | 77% |
| COc1ccccc1N1CCN(CC(=O)N2CCCC2)CC1 | 94% |
| CCOc1ccc(NC(=O)c2ccc(NC(=O)N3CCSc4ncccc43)cc2)cc1 | 64% |
| COc1ccc2c(c1)c1c(c(=O)n(-c3ccccc3C)c(=O)n1C)n2C | 81% |
| Cc1ccc(C(=O)n2nc(C)c(S(=O)(=O)N3CCOCC3)c2C)cc1 | 85% |
| CN(c1ncnc2c1c(-c1ccccc1)cn2-c1cccc(Cl)c1)C1CCCCC1 | 89% |
| Cc1ccc(SCc2nc(-c3ccc(C(=O)NCc4ccc(Cl)cc4)cc3)oc2C)cc1 | 64% |
| CC1CCN(S(=O)(=O)c2cc(C(=O)Nc3ccc(Br)cc3F)n(C)c2)CC1 | 77% |
| Cc1ccc(C)c(N2CCN(c3nc4ccccc4c4nc(-c5cccnc5)nn34)CC2)c1 | 82% |
| CNC(=O)Cn1c(=O)c2cccn2c2ccc(F)cc21 | 85% |
| COc1ccc(-c2nc3ccccc3o2)cc1NC(=O)c1cc(Br)ccc1OC | 66% |
| CN(C)CCNC(=O)c1ccc(Cn2c(=O)c3cccn3c3cccnc32)cc1 | 89% |
| CCCCOc1ccc(Cn2c(=O)oc3ccc(C)cc32)cc1 | 58% |
| CC1(C)C(=O)N(CC(=O)Nc2ccc(Cl)cc2)c2ccccc21 | 59% |
| CC1CCN(c2oc(-c3cccs3)nc2S(=O)(=O)c2ccccc2)CC1 | 24% |
| CN(C)c1ncnc(Cl)c1N | 101% |
| Cn1c(=O)c2c(-c3ccccc3)n3c(c2n(C)c1=O)C(c1ccco1)Nc1ccccc1-3 (centres undefined) | 85% |

| Compound | survival |
| --- | --- |
| COc1ccc(Cl)cc1NC(=O)c1cc2c(s1)-c1ccccc1OC2 | 80% |
| O=C(CN1CCC(n2cnc3cc(F)ccc32)CC1)Nc1ccccc1Br | 108% |
| Cc1ccc(Cl)cc1N1CCN(CCCNC(=O)Cn2ncc3c([nH]c4ccccc43)c2=O)CC1 | 99% |
| O=C(NCc1ccccc1)NC1COc2ccccc2C1 (centres undefined) | 82% |
| Oc1cccc2c1NCCC2 | 113% |
| CCC1=Nc2cc(C(=O)NCCN(CC)CC)ccc2Sc2ccccc21 | 93% |
| COc1ccc(-c2cc3nc(C)c(CCC(=O)N4CCN(c5ccc(F)cc5)CC4)c(C)n3n2)c(OC)c1 | 85% |
| Cc1cc(C)c(NC(=O)Cn2c(=O)n(Cc3ccc(C(=O)NCc4ccc5c(c4)OCO5)cc3)c(=O)c3ccccc32)c(C)c1 | 83% |
| CCn1cc(S(=O)(=O)c2cccc(Cl)c2)c(=O)c2cc(F)c(N3CCC(C)CC3)cc21 | 57% |
| Cc1ccc(C(=O)c2cn(Cc3ccc(F)cc3)c3nc(C)ccc3c2=O)cc1 | 95% |
| CC(=O)Nc1ccc(S(=O)(=O)NCCc2cn3ccsc3n2)cc1 | 72% |
| CC1CCN(C(=O)CSc2n[nH]c(-c3ccc(F)cc3)n2)CC1 | 76% |
| CC(=O)c1cc(-c2ccccc2)n(CCC(=O)Nc2ccc(C)cc2C)c1C | 85% |
| O=C(Oc1ccc(Cl)cc1)c1cc(-c2ccc3c(c2)OCCO3)on1 | 108% |
| CCc1ccccc1NC(=O)c1cc2sc(Cl)cc2n1CC | 90% |
| COc1ccc(CCNS(=O)(=O)c2ccc(F)c(C(=O)Nc3ccc(Cl)cc3)c2)cc1OC | 126% |
| N#C/C(=C/c1ccc(Cl)cc1)c1nc(-c2ccc(Br)cc2)cs1 | 83% |
| CC(=O)N(Cc1cccnc1)c1nc2c(C)c(C)ccc2s1 | 71% |
| Cc1ccc(-c2cc(C(=O)Oc3ccc(C#N)cc3)no2)cc1 | 88% |
| CCCCN(Cc1ccccc1)C(=O)c1oc(=O)c2ccccc2c1-c1ccc(C)cc1 | 0% (active) |
| COCCn1c(SCC(=O)c2c[nH]c3ccccc23)nc2cc(C(=O)NCC(C)C)ccc2c1=O | 73% |
| O=C(CN1c2ccccc2S(=O)(=O)c2ccccc21)Nc1ccccc1Cl | 65% |
